# Measurements taken from PubChem BioAssay (NCATS).
# Inconclusive results are not listed. More than one record can exist for a structure, and the calls need not agree. The source made the active and inactive calls. Calls follow the shape of the dose curve; as a rule, active = well fitted cell-killing curve with a large enough effect; inconclusive = small, poorly fitted or top-dose-only effect, or effect the other way; inactive = flat fitted curve, though single readings scatter. Non-standard residues stand in square brackets, D forms with d. Residues, ends and D or L forms follow the SMILES beside them. *: point of attachment. Sta = CC(C)C[C@H](N)[C@@H](O)CC(=O)O; Isovaleryl = CC(C)CC(=O)*
# Tested on: CASKI
# Assay: Primary qHTS to identify gynecologic anti-cancer compounds using libraries of approved drugs and bioactive compounds (AID 1345084); also: nearly all actives have a fitted effect of over 55% in size
# Conditions: Gynecologic cancer cell panel viability, ATPlite luminescence, 48 h; series mostly up to 57.5 µM; activity change, negative = cytotoxicity: at the top concentration
# How it was run: (§1)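 Five-concentration response, 48 h; readout is ATP-driven luciferase luminescence.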
# % is scaled to controls: 0 for no effect and ±100 for the full control effect; potency is read from the fitted curve at half-maximal effect.
SMILES,"activity change, negative = cytotoxicity",Potency
O=C(NCC1CCCCN1)c1cc(OCC(F)(F)F)ccc1OCC(F)(F)F (centres undefined),-21.8% (inactive),
O=C(OC1C[C@H]2CC[C@@H](C1)[N+]21CCCC1)C(O)(c1ccccc1)c1ccccc1 (some centres undefined),-7.58% (inactive),
CCC(C)(Oc1ccc(C2(c3ccc(OC(C)(CC)C(=O)O)cc3)CCCCC2)cc1)C(=O)O (centres undefined),,inactive
Oc1ccc(OCc2ccccc2)cc1,-4.45% (inactive),
CCOC(=O)c1c(C)n(C)c2ccc(O)cc12,11.2% (inactive),
CC(C)c1nc(CN(C)C(=O)N[C@H](C(=O)N[C@@H](Cc2ccccc2)C[C@H](O)[C@H](Cc2ccccc2)NC(=O)OCc2cncs2)C(C)C)cs1,,inactive
N=C(N)c1ccc2cc(OC(=O)c3ccc(N=C(N)N)cc3)ccc2c1,-2.38% (inactive),
Cc1cc(=O)oc2cc(O)ccc12,-9% (inactive),
c1cnc2cc3c(cc2n1)C1CNCC3C1,,inactive
Clc1ccc(C(Cn2ccnc2)OCc2ccsc2Cl)c(Cl)c1 (centres undefined),-1.87% (inactive),
CN(C)C(=O)COC(=O)Cc1ccc(OC(=O)c2ccc(N=C(N)N)cc2)cc1,20.1% (inactive),
CC1=C(C)C(=O)C(C(CCCCCC(=O)O)c2ccccc2)=C(C)C1=O (centres undefined),-7.17% (inactive),
Cn1c(NCCN(CCO)CCCc2ccc([N+](=O)[O-])cc2)cc(=O)n(C)c1=O,-2.77% (inactive),
O=C(O)c1cn(-c2ccc(F)cc2)c2cc(N3CCNCC3)c(F)cc2c1=O,14% [at 25.3 µM] (inactive),
CC(C)[C@H](N)C(=O)OCCOCn1cnc2c(=O)[nH]c(N)nc21,4.09% (inactive),
Nc1ccc(S(N)(=O)=O)cc1,3.51% (inactive),
COc1cc(OC)c(C(=O)CCCN2CCCC2)c(OC)c1,10.3% (inactive),
O=C(NOCC1CC1)c1ccc(F)c(F)c1Nc1ccc(I)cc1Cl,-29.9% (inactive),
CC1(C)CCC(C)(C)c2cc(NC(=O)c3ccc(C(=O)O)cc3)ccc21,-1.75% (inactive),

SMILES,"activity change, negative = cytotoxicity",Potency
O=C(c1ccccc1)c1ccc2n1CCC2C(=O)O (centres undefined),1.91% (inactive),
O=C(O)CCNC(=O)c1ccc(N=Nc2ccc(O)c(C(=O)O)c2)cc1,-2.55% (inactive),
CN(C)c1ccc(O)c2c1C[C@H]1C[C@H]3[C@H](N(C)C)C(=O)C(C(N)=O)=C(O)[C@@]3(O)C(=O)C1=C2O,0.216% (inactive),
CNC[C@H](O)c1ccc(O)c(O)c1,2.06% [at 25.3 µM] (inactive),
COc1cc2nc(N3CCN(C(=O)C4CCCO4)CC3)nc(N)c2cc1OC (centres undefined),-0.701% (inactive),
CCC[C@@H]1C[C@@H](C(=O)N[C@@H]([C@H]2O[C@H](SC)[C@H](O)[C@@H](O)[C@H]2O)[C@@H](C)O)N(C)C1,-0.939% (inactive),
CCC1=C(C)CN(C(=O)NCCc2ccc(S(=O)(=O)NC(=O)NC3CCC(C)CC3)cc2)C1=O (centres undefined),,inactive
Nc1ncn([C@H]2C[C@H](O)[C@@H](CO)O2)c(=O)n1,1.75% (inactive),
CCCc1cc(=O)[nH]c(=S)[nH]1,-1.9% (inactive),
CC(C)CC(=O)N[C@H](C(=O)N[C@H](C(=O)N[C@@H](CC(C)C)[C@@H](O)CC(=O)N[C@@H](C)C(=O)N[C@@H](CC(C)C)[C@@H](O)CC(=O)O)C(C)C)C(C)C (Isovaleryl-VV[Sta]A[Sta]-OH),-1.39% (inactive),
COCCCN1CCC(NC(=O)c2cc(Cl)c(N)c3c2OCC3)CC1,-1.71% (inactive),
CC1=C(C(=O)O)N2C(=O)[C@@H](NC(=O)[C@H](N)C3=CCC=CC3)[C@H]2SC1,0.853% (inactive),
CC(=O)NC[C@H]1CN(c2ccc(N3CCOCC3)c(F)c2)C(=O)O1,14.4% (inactive),
CC(=O)Nc1ccc(O)cc1,-18.3% (inactive),
CCN(CC)C(=S)SSC(=S)N(CC)CC,,35.5 µM (active) and inactive
COc1cc2c(N3CCN(C(=O)Nc4ccc(OC(C)C)cc4)CC3)ncnc2cc1OCCCN1CCCCC1,8.41% (inactive),
CS(=O)(=O)OCCCCOS(C)(=O)=O,2.42% (inactive),
Nc1cc(C(Cl)=C(Cl)Cl)c(S(N)(=O)=O)cc1S(N)(=O)=O,3.42% (inactive),

# Tested on: Es-2
# Assay: as above
# Conditions: Gynecologic cancer cell panel viability, ATPlite luminescence, 48 h; series mostly up to 57.5 µM; activity change, negative = cytotoxicity: at the top concentration
# How it was run: as §1
SMILES,"activity change, negative = cytotoxicity",Potency
O=C(NCC1CCCCN1)c1cc(OCC(F)(F)F)ccc1OCC(F)(F)F (centres undefined),-11.9% (inactive),
O=C(OC1C[C@H]2CC[C@@H](C1)[N+]21CCCC1)C(O)(c1ccccc1)c1ccccc1 (some centres undefined),-0.589% (inactive),
CCC(C)(Oc1ccc(C2(c3ccc(OC(C)(CC)C(=O)O)cc3)CCCCC2)cc1)C(=O)O (centres undefined),,inactive
Oc1ccc(OCc2ccccc2)cc1,-2.05% (inactive),
CCOC(=O)c1c(C)n(C)c2ccc(O)cc12,-1.26% (inactive),
CC(C)c1nc(CN(C)C(=O)N[C@H](C(=O)N[C@@H](Cc2ccccc2)C[C@H](O)[C@H](Cc2ccccc2)NC(=O)OCc2cncs2)C(C)C)cs1,,inactive
N=C(N)c1ccc2cc(OC(=O)c3ccc(N=C(N)N)cc3)ccc2c1,-6.59% (inactive),
Cc1cc(=O)oc2cc(O)ccc12,12.6% (inactive),
c1cnc2cc3c(cc2n1)C1CNCC3C1,,inactive
Clc1ccc(C(Cn2ccnc2)OCc2ccsc2Cl)c(Cl)c1 (centres undefined),-16.6% (inactive),
CN(C)C(=O)COC(=O)Cc1ccc(OC(=O)c2ccc(N=C(N)N)cc2)cc1,6.25% (inactive),
CC1=C(C)C(=O)C(C(CCCCCC(=O)O)c2ccccc2)=C(C)C1=O (centres undefined),-0.556% (inactive),
Cn1c(NCCN(CCO)CCCc2ccc([N+](=O)[O-])cc2)cc(=O)n(C)c1=O,-0.695% (inactive),
O=C(O)c1cn(-c2ccc(F)cc2)c2cc(N3CCNCC3)c(F)cc2c1=O,8.49% [at 25.3 µM] (inactive),
CC(C)[C@H](N)C(=O)OCCOCn1cnc2c(=O)[nH]c(N)nc21,10.7% (inactive),
Nc1ccc(S(N)(=O)=O)cc1,3.92% (inactive),
COc1cc(OC)c(C(=O)CCCN2CCCC2)c(OC)c1,6.06% (inactive),
O=C(NOCC1CC1)c1ccc(F)c(F)c1Nc1ccc(I)cc1Cl,-25.7% (inactive),
CC1(C)CCC(C)(C)c2cc(NC(=O)c3ccc(C(=O)O)cc3)ccc21,11.2% (inactive),

SMILES,"activity change, negative = cytotoxicity",Potency
O=C(c1ccccc1)c1ccc2n1CCC2C(=O)O (centres undefined),10.2% (inactive),
O=C(O)CCNC(=O)c1ccc(N=Nc2ccc(O)c(C(=O)O)c2)cc1,0.428% (inactive),
CN(C)c1ccc(O)c2c1C[C@H]1C[C@H]3[C@H](N(C)C)C(=O)C(C(N)=O)=C(O)[C@@]3(O)C(=O)C1=C2O,-1.39% (inactive),
CNC[C@H](O)c1ccc(O)c(O)c1,-2.1% [at 25.3 µM] (inactive),
COc1cc2nc(N3CCN(C(=O)C4CCCO4)CC3)nc(N)c2cc1OC (centres undefined),1.11% (inactive),
CCC[C@@H]1C[C@@H](C(=O)N[C@@H]([C@H]2O[C@H](SC)[C@H](O)[C@@H](O)[C@H]2O)[C@@H](C)O)N(C)C1,-0.324% (inactive),
CCC1=C(C)CN(C(=O)NCCc2ccc(S(=O)(=O)NC(=O)NC3CCC(C)CC3)cc2)C1=O (centres undefined),,inactive
Nc1ncn([C@H]2C[C@H](O)[C@@H](CO)O2)c(=O)n1,-5.43% (inactive),
CCCc1cc(=O)[nH]c(=S)[nH]1,3.82% (inactive),
CC(C)CC(=O)N[C@H](C(=O)N[C@H](C(=O)N[C@@H](CC(C)C)[C@@H](O)CC(=O)N[C@@H](C)C(=O)N[C@@H](CC(C)C)[C@@H](O)CC(=O)O)C(C)C)C(C)C (Isovaleryl-VV[Sta]A[Sta]-OH),8.33% (inactive),
COCCCN1CCC(NC(=O)c2cc(Cl)c(N)c3c2OCC3)CC1,-0.936% (inactive),
CC1=C(C(=O)O)N2C(=O)[C@@H](NC(=O)[C@H](N)C3=CCC=CC3)[C@H]2SC1,2.82% (inactive),
CC(=O)NC[C@H]1CN(c2ccc(N3CCOCC3)c(F)c2)C(=O)O1,3.12% (inactive),
CC(=O)Nc1ccc(O)cc1,10.5% (inactive),
CCN(CC)C(=S)SSC(=S)N(CC)CC,,15.8 µM (active)
COc1cc2c(N3CCN(C(=O)Nc4ccc(OC(C)C)cc4)CC3)ncnc2cc1OCCCN1CCCCC1,,inactive
CS(=O)(=O)OCCCCOS(C)(=O)=O,7.35% (inactive),
Nc1cc(C(Cl)=C(Cl)Cl)c(S(N)(=O)=O)cc1S(N)(=O)=O,1.85% (inactive),
